NadD inh: blocks S. aureus nicotinate mononucleotide adenylyltransferase | purified NadD enzyme, colorimetric absorbance read-out | inhibition, % at 20 µM | 360,000 tested, 0.78% active | AID 602399; in the data active means inhibition above about 26%
MsrA act: activators of bovine methionine sulfoxide reductase A | purified bovine MsrA, absorbance read-out | activation, % at 10.6 µM | 360,000 tested, 0.3% active | AID 602163; in the data active means activation above about 7.5%
MsrA inhibitor: inhibits bovine methionine sulfoxide reductase A. 360,000 tested, 0.75% active. AID 651718. purified bovine MsrA, absorbance read-out. inhibition, % at 15.5 µM; in the data active means inhibition above about 4.5%
rCAG RNA binder: binds r(CAG) RNA repeats | 370,000 tested, 1.3% active | r(CAG) RNA repeat, TO-PRO-1 dye displacement fluorescence | AID 651821 | inhibition, % at 3 µM;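 active means inhibition above the plate cutoff, the mean of all test compounds on that plate plus 3 SD, cut at about 35% in these data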;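 further: higher means more dye released from RNA so lower well fluorescence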
NadD conf: NadD (S. aureus) inhibition, single concentration confirmation; shares compounds with NadD inh; purified S. aureus NadD, colorimetric enzyme assay; inhibition, % at 20 µM; 2,000 tested, 13% active; AID 624309; in the data active means inhibition mostly above about 42%, no sharp cut-off; inactive means mostly below about 42%
Each line names hits and unclear results; the compound was inactive in the other large screens (follow-up assays come after a bar, where shown). Rows were chosen to be rich in hits. Some 2.7% of all compounds tested hit in one or more screens of this group.

COc1ccc(CNC(=O)c2ccc(CS(=O)c3ccccc3)o2)cc1 (centres undefined)	none
Cc1cc(Cl)cc(C)c1OCC(=O)NC1CCCCCC1	none
Cc1ccc(C)c(NC(=O)C2CCCN2C(=O)NC2CCCCC2)c1 (centres undefined)	none
COc1ccccc1C(=O)NCCC(=O)Nc1ccc(OC(F)(F)F)cc1	none
N#C/C(=C/c1cccc([N+](=O)[O-])c1)C(=O)Nc1ccccc1O	none
O=C1c2ccc(-c3ccc(Cl)c(C(F)(F)F)c3)cc2S(=O)(=O)c2cccc(C(=O)N3CCN(c4ncc(Br)cn4)CC3)c21	NadD inh 52.5 | NadD conf inactive
N#Cc1cccnc1N1CCN(C(=O)c2cccc3c2C(=O)c2ccc(-c4ccc(F)cc4OCc4ccccc4)cc2S3(=O)=O)CC1	NadD inh 31.4 | NadD conf inactive
COCCn1c(SCC(=O)NCCCN2CCCC2=O)nc2ccccc2c1=O	none
COc1ccc(Cn2c(SCc3cc(C)ccc3C)nc3cc(OC)c(OC)cc3c2=N)cc1	NadD inh 39 | NadD conf inactive
CC(=O)c1ccc(N2CCN(C(=O)CCCn3c(=S)[nH]c4cc5c(cc4c3=O)OCO5)CC2)cc1	NadD inh 45.6 | NadD conf inactive
O=c1c2ccccc2sn1-c1ccccc1F	none
COc1ccc(Cn2c(SCc3ccc(C)cc3)nc3cc(OC)c(OC)cc3c2=N)cc1Cl	NadD inh 51 | NadD conf inactive
Nc1[nH]c(C(=O)c2ccccc2)c(-c2ccccc2Br)c1C(=O)NCCc1c[nH]c2ccccc12	NadD inh 43.1 | NadD conf inactive
Cc1ccc(C)c(S(=O)(=O)N2CCN(C(=O)/C=C/c3ccco3)CC2)c1	NadD inh 35 | NadD conf inactive
Cc1cc(C)c(Nc2n[nH]c(=S)s2)cc1C	NadD inh 44.4 | NadD conf inactive
COc1ccc(N(CC(=O)N/N=C/c2ccc(-c3ccc([N+](=O)[O-])cc3)o2)S(=O)(=O)c2ccc(C)cc2)cc1Cl	NadD inh 40 | NadD conf inactive
Cc1ccc(O)c(C(=O)c2cnc3c(c2)c(-c2ccc(F)cc2)c(C#N)c(=O)n3C)c1	NadD inh 28 | NadD conf inactive
CC(=O)Oc1ccc(C(=O)[C@H]2[C@H]3C(=O)N(c4ccc5ccccc5c4)C(=O)[C@H]3[C@@H]3C=CC=NN32)cc1	NadD inh 40 | NadD conf inactive
Cc1cccc(N(CC(=O)N2CCN(C)CC2)S(=O)(=O)c2ccccc2)c1	none
CCc1ccc(NC(=O)C(C)OC(=O)c2cc(=O)[nH]c3ccc(S(=O)(=O)Nc4ccc(F)cc4)cc23)cc1 (centres undefined)	NadD inh 33.7 | NadD conf inactive
CCCC(=O)N1CCCC1(C)C(=O)NCCc1ccccn1 (centres undefined)	none
O=C(c1ccc(Cl)nc1)N1CCN(C/C=C/c2ccccc2)CC1	none
CSc1ncc(CN2CCCC(C(=O)Nc3ccc(-c4ccco4)cc3)C2)cn1 (centres undefined)	NadD inh 47 | NadD conf inactive
COc1cccc(C2c3[nH]c4ccccc4c3C[C@H]3C(=O)N(c4ccccc4C(=O)NCCCN4CCOCC4)C(=O)N23)c1 (some centres undefined)	none
Cc1ccc(CC(=O)N/N=C/c2ccc(OC(=O)c3ccc([N+](=O)[O-])cc3)cc2)cc1	NadD inh 33 | NadD conf inactive
Cn1c(=O)c2c(ncn2CC(=O)OCC(=O)c2ccc(F)c(F)c2)n(C)c1=O	none
COC(=O)[C@]12C[C@H](CC(=O)NCCCN3CCCC3=O)C(=O)N(CCC3=CCCCC3)C1=C[C@H](C(C)C)O[C@@H]2C1CC1	none (no result: NadD inh, MsrA act, MsrA inhibitor)
O=S(=O)(NN1CCOCC1)c1ccc(Cl)s1	none
CC(C)c1ccc(/C=C2\SC(=O)N(CC(=O)NCCCn3ccnc3)C2=O)cc1	NadD inh 33.6 | NadD conf inactive
Cc1cccc(-c2cccc3c4c([nH]c23)[C@@H]2C[C@H](N(C)C(=O)Nc3ccccc3)[C@H]([C@H](C)O)C(=O)N2CC4)c1	none (no result: NadD inh, MsrA act, MsrA inhibitor)
COc1ccc(S(=O)(=O)c2c(C)c(NS(=O)(=O)c3ccccc3)cc(C)c2O)cc1	none
Cc1c(NC(=O)COC(=O)/C=C/c2ccccc2Br)c(=O)n(-c2ccccc2)n1C	none
S=c1nc[nH]c2c1sc1nc(N3CCOCC3)c3c(c12)CCCC3	NadD inh 33 | NadD conf inactive
O=C(Nc1ccc(C2=NCCN2)cc1)c1ccc(C(=O)Nc2ccc(C3=NCCN3)cc2)c(Cl)c1	NadD inh 29.9 | NadD conf inactive
O=C(CSc1nnc(-c2ccccn2)n1Cc1ccco1)c1ccc(-c2ccccc2)cc1	NadD inh 50 | NadD conf inactive
COCc1nnc(NS(=O)(=O)c2ccc(Cl)cc2)s1	none
Cc1ccc(-c2cc(C(=O)NN=Cc3ccc(-c4ccccc4)cc3)[nH]n2)cc1	none (no result: NadD inh, MsrA act, MsrA inhibitor)
O=C1CCCCC1CCS(=O)(=O)NCc1ccccc1 (centres undefined)	none (no result: NadD inh, MsrA act)
O=C(Nc1nnc(-c2cccs2)o1)c1cc(-c2ccccc2)nc2ccccc12	NadD inh 55, rCAG RNA binder 44 | NadD conf 51
COc1ccc(C(=O)c2ccc(Cl)cc2)c2ccccc12	none
CCCCN1C2=C(C(=O)CCC2)C(c2ccc(Cl)c(Cl)c2)C2=C1c1ccccc1C2=O (centres undefined)	NadD inh 32.0 | NadD conf inactive
COc1ccc(/C=N/NC(=O)c2ccn[nH]2)cc1COc1ccc([N+](=O)[O-])c(C)c1	NadD inh 30.9 | NadD conf inactive
Cc1cccc(Nc2n[nH]c(=S)s2)c1C	NadD inh 32.4 | NadD conf inactive
O=C(Nc1ccc(Cl)cc1)[C@@H]1[C@@H]2C(=O)N(c3ccc(Cl)cc3)C(=O)[C@@H]2[C@H]2C=CC=NN21	NadD inh 37 | NadD conf inactive
O=S(=O)(Nc1cccc(-c2cn3cccnc3n2)c1)c1ccccc1	none
O[C@H](COc1cc(F)cc(F)c1)CN1CCC(C(O)(c2ccccc2)c2ccccc2)CC1	none (no result: NadD inh, MsrA act, MsrA inhibitor)
COc1cc(/C=C2\SC(=O)N(CC(=O)Nc3cccc(C)c3)C2=O)cc([N+](=O)[O-])c1O	NadD inh 41 | NadD conf inactive
COc1ccc(N(CC(=O)N/N=C/c2ccc(-c3ccc([N+](=O)[O-])cc3)o2)S(=O)(=O)c2ccc(C)cc2)cc1	NadD inh 42 | NadD conf inactive
COc1cc(NC(=O)CSc2nc3ccccc3cc2C)c(C(=O)O)cc1OC	none
O=C(CSc1nnc(-c2ccc3c(c2)OCO3)o1)Nc1ncc(C(F)(F)F)cc1Cl	NadD inh 34.4 | NadD conf inactive
COc1ccc(/C=C2\Oc3cc(OCC(=O)N4CC(O)C[C@H]4C(=O)O)ccc3C2=O)cc1OC (some centres undefined)	none
N=C(N)Sc1nc(N2CCCCC2)nc(N2CCCCC2)n1	none
COc1cc(/C=C2/N=C(c3ccccc3)OC2=O)c(F)cc1OCc1ccccc1	NadD inh 38.8, rCAG RNA binder 40.1 | NadD conf inactive

Screening data deposited in PubChem BioAssay by several laboratories.
